Compound activity (PubChem)
eIF4E 4G PPI – eIF4E–eIF4G protein interaction inhibitors, primary screen, biochemical, uHTS, TR-FRET, eIF4GI fragment. Eukaryotic translation initiation factor 4E (Mus musculus) + Eukaryotic translation …. TR-FRET eIF4E-eIF4GI(517-606) binding, 2 h. inhibition, % at 21.7 µM. hit rate 0.37% among 220,000. AID 782, 2007;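 active = inhibition above about 30%, limit read from the data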
Mcl1 Noxa PPI – Mcl-1/Noxa binding inhibitors, primary screen, biochemical, TR-FRET, 1536-well. hit rate 1.5% among 220,000. Induced myeloid leukemia cell differentiation protein Mcl-1 (Homo sapiens), Q07820. inhibition, % at 21.7 µM. TR-FRET Mcl-1/Noxa peptide binding, 2 h;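 active = compounds that cut the protein-peptide binding signal by more than 50% relative to plate controls in a single-dose test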;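 note: His-tagged Mcl-1 with rhodamine Noxa BH3 peptide and terbium anti-His antibody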
14-3-3 Bad PPI – inhibitors of 14-3-3 zeta/Bad binding, primary screen, biochemical, TR-FRET, bovine 14-3-3 zeta. hit rate 0.71% among 220,000. TR-FRET 14-3-3zeta/Dy647-pBad peptide displacement, 1 h. inhibition, % at 21.7 µM. AID 781, 2007. 14-3-3 protein zeta/delta (Bos taurus), P63103;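 active = inhibition above about 70%, limit read from the data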
MCL1 BIM primary – inhibitors of MCL1 binding to BIM-BH3, primary screen, biochemical, fluorescence polarization; Induced myeloid leukemia cell differentiation protein Mcl-1 (Homo sapiens), Q07820; GST-MCL1 / FITC-Bim-BH3 fluorescence polarization; inhibition, % at 10.9 µM; hit rate 0.68% among 320,000; AID 2057, 2009;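 active = inhibition above the mean inhibition of all tested compounds plus 3 SD, set per campaign, cut at about 40% in these data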;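 note: higher means more loss of mP so more displacement of Bim peptide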
Mcl1 Bid PPI – Mcl-1/Bid binding inhibitors, primary screen, biochemical, TR-FRET, 1536-well; Induced myeloid leukemia cell differentiation protein Mcl-1 (Homo sapiens), Q07820; TR-FRET Mcl-1/Bid-Dy647 peptide binding; inhibition, % at 21.7 µM; hit rate 0.97% among 220,000;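 active = compounds that cut the binding signal by more than half at the single screening dose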;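 note: His-tagged Mcl-1 with europium anti-His antibody binding Bid BH3 peptide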
Mcl-1 Bim block – inhibitors of Bim peptide binding to Mcl-1, primary screen, biochemical, bead-based flow cytometry, multiplex; Induced myeloid leukemia cell differentiation protein Mcl-1 (Homo sapiens), Q07820; inhibition, % at 10 µM; hit rate 0.1% among 190,000; Bim peptide-Mcl-1 binding; in the data active = inhibition above about 40%
BCLXL inh confirm – Bcl-xL inhibitors blocking Bim BH3 binding, confirmation, counter-screen for MCL1 inhibitor project, biochemical, fluorescence polarization | shares compounds with MCL1 BIM primary | GST-Bcl-xL / FITC-Bim BH3 peptide FP binding | inhibition, % at 10.9 µM | hit rate 54% among 1,700;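 active = inhibition above a cutoff equal to the mean inhibition of all tested compounds plus 3 SD, cut at about 30% in these data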
MCL1 inh confirm – inhibitors of MCL1 binding to BIM-BH3, confirmation, biochemical, fluorescence polarization, triplicate | shares compounds with MCL1 BIM primary | GST-MCL1 / FITC-Bim-BH3 fluorescence polarization | inhibition, % at 10.9 µM | hit rate 61% among 1,700 | AID 2168, 2009;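 active = inhibition above the average of all tested compounds plus 3 SD, cut at about 40% in these data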
Numbers stand for hits; n = inactive; x = not tested or not shown; + = active, no number; [ ] = dose if it differs, or a comment. Hits are enriched below; roughly 2.6% of the tested compounds scored in any of these assays.

SMILES	eIF4E 4G PPI	Mcl1 Noxa PPI	14-3-3 Bad PPI	MCL1 BIM primary	Mcl1 Bid PPI	Mcl-1 Bim block	BCLXL inh confirm	MCL1 inh confirm
O=C(CSc1nnc(SCc2ccccc2)s1)N/N=C/C=C\c1ccco1	n	54	n	43	n	n	31	59
CCN(CC)CCN1C(=O)c2cccc3cc(N)cc(c23)C1=O	n	n	n	158	n	x	128	166
COc1ccccc1C(=O)NC(=O)COC(=O)Cn1cnc2c1c(=O)n(C)c(=O)n2C	x	x	x	n	x	x	x	x
CC(C)Oc1ccc(CC(=O)NNC(=S)Nc2ccccc2)cc1	n	n	n	185.6	n	x	n	n
CC(=O)Oc1c(-c2ccco2)oc2ccccc2c1=O	n	n	n	n	n	n	x	x
CCOC(=O)C(C)N1C(=O)S/C(=C\c2ccc(-c3ccccc3C(=O)O)o2)C1=O (configuration not stated)	x	x	x	58	x	x	42	62
Clc1ccccc1-c1ccc(CN2CCN(c3ccccc3)CC2)o1	n	n	73	133	n	n	n	n
Cc1ccccc1NC(=O)CN1C(=O)S/C(=C\c2ccc(-c3cc(C(=O)O)ccc3C)o2)C1=O	n	n	n	x	n	n	x	x
Nc1n[nH]c2cc(=O)n(-c3cccc(C(F)(F)F)c3)nc12	n	n	n	60	n	n	38	54
Cc1ccc(S(=O)(=O)NN2C(=O)/C(=C/c3ccccn3)SC2=S)cc1	n	n	n	n	n	n	x	x
O=C1C=C(Nc2ccccc2O)c2ccccc2C1=O	n	n	n	100	n	n	n	n
COC(=O)c1ccccc1NCc1cc(=O)oc2cc(O)c(O)cc12	x	x	x	60	x	x	n	65
Cc1cc(C(=O)NN)n[nH]1	n	n	n	56.1	n	x	n	n
CCNc1ccc(Br)cc(C(=O)/C=C/c2ccccc2Cl)c1=O	x	x	x	n	x	x	x	x
Cc1onc(-c2ccccc2Cl)c1C(=O)NCc1ccco1	n	n	n	66	n	n	n	65
O=C(NCc1ccccc1)C1Nc2ccc(OC(F)(F)F)cc2C2C=CCC12 (configuration not stated)	x	x	x	n	x	x	x	x
CCOC(=O)C(C#N)=C1CCN(Cc2ccccc2)CC1	x	x	x	60	x	x	36	n
Cc1cccc(-c2nc3c(c(=O)c4ccccc4n3C)c(=O)n2-c2ccccc2)c1	n	n	n	n	n	x	x	x
COCCN1C(=O)Cc2c1nc(N)c1c(N)nc(N3CCN(c4ccc(F)cc4)CC3)c(C#N)c21	n	60.7	n	41.7	n	n	n	n
CN(C)Cc1c(O)ccc2cc(-c3nc4ccccc4n3C)c(=O)oc12	x	x	x	64	x	x	n	n
Cc1c(-c2nnc(SCC(=O)O)n2-c2ccccc2Br)nnn1-c1ccccc1	n	n	n	n	n	n	x	x
O=C(O)CSc1cc(NS(=O)(=O)c2ccc(Br)cc2)c2ccccc2c1O	x	x	x	42	x	x	35	79
CC(=O)c1coc2c1cc(O)c1ccccc12	n	n	n	n	n	n	x	x
COc1ccc(OC2CCN(S(=O)(=O)c3ccc(C(C)=O)cc3)CC2)cc1	x	x	x	n	x	x	x	x
CCOCCCn1c(=NC(=O)c2cccs2)c(C#N)cc2c(=O)n3cccc(C)c3nc21	n	n	n	151	n	x	115	142
SMILES	eIF4E 4G PPI	Mcl1 Noxa PPI	14-3-3 Bad PPI	MCL1 BIM primary	Mcl1 Bid PPI	Mcl-1 Bim block	BCLXL inh confirm	MCL1 inh confirm
CCC(c1nnnn1Cc1ccco1)N1CCC(C(N)=O)CC1 (configuration not stated)	n	n	n	n	n	n	x	x
O=C(CC(=O)c1cc(Cl)ccc1O)c1ccccc1	n	n	n	n	n	n	x	x
CC(C)(C)OC(=O)NCCCCC1=CC2=CC(=O)C(C)(OC(=O)c3ccco3)C(=O)C2=CO1 (configuration not stated)	x	x	x	61	x	x	n	n
Oc1ccc2nnc3c(Br)cnn3c2c1	x	x	x	+	x	x	168	+
CC(=O)N/C(=C\c1ccccc1)C(=O)OCC(=O)N(CC(C)C)c1c(N)n(Cc2ccccc2)c(=O)[nH]c1=O	x	x	x	n	x	x	x	x
COC(=O)C1=C(O)/C(=C\c2ccc(CNS(=O)(=O)c3ccccc3)o2)N=C1C	n	n	n	48	n	n	31	54
COc1ccc(S(=O)(=O)N2CCN(C(=O)C3COc4ccccc4O3)CC2)cc1 (configuration not stated)	x	x	x	89	x	x	n	90
CCn1c(CSc2nccn2C)nc2cc(C(=O)O)ccc21	n	n	72	65	n	n	33	44
Cc1ccccc1N=Cc1cccc(O)c1O	n	n	n	65.1	n	n	37.4	56.1
O=C(CSc1nc2ccccc2c(=O)[nH]1)c1ccc(O)c(O)c1	n	n	n	48	n	n	38	66
CCn1nc(-c2ccccc2)c2nc3ccccc3nc21	n	n	n	101	n	n	137	140
COc1cccc(CC(=O)Nc2ccc(S(=O)(=O)Nc3nc(C)cc(C)n3)cc2)c1	n	n	n	n	n	n	x	x
Cc1cc(NC(=O)c2ccc(Br)o2)ccc1NC(=O)c1ccco1	x	x	x	n	x	x	x	x
Cc1ccc(OCc2cc(C(=O)N(C)Cc3cnc4ccccn34)no2)cc1C	x	x	x	n	x	x	x	x
CC(C)(C)c1ccc(C(=O)Nc2cccc3c(=O)[nH][nH]c(=O)c23)cc1	n	n	n	42.8	n	n	41.6	46.8
C=CCN1C=CC(=O)CC1	n	n	n	131.3	n	x	n	n
O=C1CC(N2CCN(Cc3ccc4c(c3)OCO4)CC2)C(=O)N1c1cccc2ccccc12 (configuration not stated)	n	n	n	n	n	n	x	x
Cc1cc(Br)c2c(c1)C(O)(N1CCCCC1C)C(=O)N2 (configuration not stated)	n	n	n	n	n	n	x	x
